The values below come from PubChem BioAssay (NCATS).

Assay [1] is described as follows: qHTS of pediatric cancer cell lines to identify multiple opportunities for drug repurposing: Primary screen for BT-37 cells (AID 1347094). Note: potency is the fitted concentration of half-maximal effect. The method, boiled down:
(§1)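 Cells plated at 500-1,000/well in growth medium, compounds added after 5 h. MIPE tested at 11 points (from 0.78 nM), NPC at 8 points (from 0.59 nM). CellTiter-Glo luminescence after 48 h; concentration-response curves from primary screen.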
(In general: In qHTS, concentration-response curves come from the screen itself.)

A short description of assay [2]: qHTS of pediatric cancer cell lines to identify multiple opportunities for drug repurposing: Primary screen for NB-EBc1 cells (AID 1347095). Note: potency is the fitted concentration of half-maximal effect. The method, boiled down: as §1
Assay [3] is described as follows: qHTS of pediatric cancer cell lines to identify multiple opportunities for drug repurposing: Primary screen for U-2 OS cells (AID 1347096). Note: nearly all actives have a fitted effect of over 50% in size. A digest of the protocol:
(§2)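 Cells (500-1,000/well) rested 5 h, then received compounds for 48 h; metabolically active cells were measured by CellTiter-Glo luminescence. Final concentrations spanned up to 46 µM (MIPE, 11-point) or 0.59 nM-46 µM (NPC, 8-point) in primary screens, 11-point in follow-ups.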

The nature of assay [4]: qHTS of pediatric cancer cell lines to identify multiple opportunities for drug repurposing: Primary screen for Saos-2 cells (AID 1347097). Note: nearly all actives have a fitted effect of over 40% in size. Note: potency is the fitted concentration of half-maximal effect. The method, boiled down: as §1
Assay [5] is described as follows: qHTS of pediatric cancer cell lines to identify multiple opportunities for drug repurposing: Primary screen for SK-N-SH cells (AID 1347098). Note: nearly all actives have a fitted effect of over 65% in size. Note: potency is the fitted concentration of half-maximal effect. A digest of the protocol: as §2
A short description of assay [6]: qHTS of pediatric cancer cell lines to identify multiple opportunities for drug repurposing: Primary screen for NB1643 cells (AID 1347099). Note: nearly all actives have a fitted effect of over 50% in size. Note: potency is the fitted concentration of half-maximal effect. A digest of the protocol: as §1
Assay [7] can be described thus: qHTS of pediatric cancer cell lines to identify multiple opportunities for drug repurposing: Primary screen for Rh18 cells (AID 1347102). Note: nearly all actives have a fitted effect of over 65% in size. A digest of the protocol:
as §2

Assay [8] in a line: qHTS of pediatric cancer cell lines to identify multiple opportunities for drug repurposing: Primary screen for RD cells (AID 1347104). Note: nearly all actives have a fitted effect of over 55% in size. Note: potency is the fitted concentration of half-maximal effect. A digest of the protocol: as §1
The nature of assay [9]: qHTS of pediatric cancer cell lines to identify multiple opportunities for drug repurposing: Primary screen for control Hh wild type fibroblast cells (AID 1347106).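 Note: series mostly up to about 46 µM; a drop in luminescence marks cytotoxicity and a rise apparent proliferation; nearly all actives have a fitted effect of over 55% in size.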 A digest of the protocol:
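Cells (500-1,000/well) in growth media were settled 5 h at 37 degrees C, then given compounds for 48 h. Viability was read as CellTiter-Glo luminescence. Primary runs used MIPE at 11 points (0.78 nM-46 µM) and NPC at 8 points (0.59 nM-46 µM); follow-ups used 11 points.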

Assay [10] can be described thus: qHTS of pediatric cancer cell lines to identify multiple opportunities for drug repurposing: Primary screen for Rh30 cells (AID 1347107). Note: series mostly up to about 46 µM; nearly all actives have a fitted effect of over 75% in size. A digest of the protocol:
as §2

Assay [11] in a line: qHTS of pediatric cancer cell lines to identify multiple opportunities for drug repurposing: Primary screen for Rh41 cells (AID 1347108).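 Note: series mostly up to about 46 µM; luminescence drop marks cytotoxic hits; nearly all actives have a fitted effect of over 70% in size.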 The method, boiled down: as §1
Assay [12] in a line: qHTS of pediatric cancer cell lines to identify multiple opportunities for drug repurposing: Primary screen for BT-12 cells (AID 1347101). Note: nearly all actives have a fitted effect of over 25% in size. Note: potency is the fitted concentration of half-maximal effect. A digest of the protocol:
as §2

A short description of assay [13]: qHTS of pediatric cancer cell lines to identify multiple opportunities for drug repurposing: Primary screen for OHS-50 cells (AID 1347103). Note: nearly all actives have a fitted effect of over 40% in size. Note: potency is the fitted concentration of half-maximal effect. The method, boiled down:
as §2

The nature of assay [14]: qHTS of pediatric cancer cell lines to identify multiple opportunities for drug repurposing: Primary screen for MG 63 (6-TG R) cells (AID 1347105). Note: nearly all actives have a fitted effect of over 50% in size. Note: potency is the fitted concentration of half-maximal effect. The method, boiled down:
as §1

Assay [15] in a line: qHTS of pediatric cancer cell lines to identify multiple opportunities for drug repurposing: Primary screen for LAN-5 cells (AID 1347100). A digest of the protocol:
as §2

Assay [16] is described as follows: qHTS of pediatric cancer cell lines to identify multiple opportunities for drug repurposing: Confirmatory screen for NB1643 cells (AID 1347109). Note: nearly all actives have a fitted effect of over 45% in size. The method, boiled down: as §2
Assay [17] is described as follows: qHTS of pediatric cancer cell lines to identify multiple opportunities for drug repurposing: Confirmatory screen for A673 cells (AID 1347110).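 Note: cells exposed to compound for 48 h before the viability read; nearly all actives have a fitted effect of over 65% in size.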 A digest of the protocol: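 Forty-eight-hour viability assay. Follow-up compounds ran at 11-point dilutions; positive control bortezomib at 2.3 uM final, neutral control DMSO.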
A short description of assay [18]: qHTS of pediatric cancer cell lines to identify multiple opportunities for drug repurposing: Confirmatory screen for SK-N-MC cells (AID 1347111).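 Note: cells exposed to compound for 48 h before the readout; nearly all actives have a fitted effect of over 70% in size.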 The method, boiled down: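 Seed 500-1,000 cells/well; rest 5 h at 37 degrees C. Pin-transfer compounds, 11-point titration. Incubate 48 h. Add CellTiter-Glo, 15 min RT, read luminescence.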
Assay [19] can be described thus: qHTS of pediatric cancer cell lines to identify multiple opportunities for drug repurposing: Confirmatory screen for BT-12 cells (AID 1347112). Note: nearly all actives have a fitted effect of over 55% in size. A digest of the protocol: as §2
Assay [20] in a line: qHTS of pediatric cancer cell lines to identify multiple opportunities for drug repurposing: Confirmatory screen for LAN-5 cells (AID 1347113). Note: nearly all actives have a fitted effect of over 65% in size. The method, boiled down: as §2

Several values for one entry are separate records, joined by “and”; a condition that tells them apart may be missing. Identical values can stand only once. Results filed as inconclusive are left out. Activity calls are given as the source filed them. Calls come from the whole dose curve; as a rule, active = well fitted curve in the direction sought with a large enough effect; inconclusive = small, poorly fitted or top-dose-only effect, or another doubt; inactive = no such curve, though single readings can be large; an effect the other way counts as inactive or inconclusive.

In the case of `CCC(COC(=O)c1cc(OC)c(OC)c(OC)c1)(c1ccccc1)N(C)C` (centres undefined), the Potency result in [1], in assay [2], in assay [3], in assay [4], in assay [5] and in assay [6] was “inactive” throughout. The Potency entry in assay [7], in assay [8], in assay [9], in assay [10] and in [11] was “inactive” throughout.

Turning to `Oc1cc(Cl)ccc1Oc1ccc(Cl)cc1Cl`, the Potency is 40.9 µM (active) in [1]; 4.95 µM (active) in [2]; 24.8 µM (active) and 26.6 µM (active) in assay [4]; 11.4 µM (active) and 27.3 µM (active) in [5]; 35.1 µM (active) in assay [6]; 20.5 µM (active) in assay [12]. For the same compound, the Potency in [13] is 28.9 µM (active); in [8], 39.4 µM (active) and 23.7 µM (active); in assay [14], 24.8 µM (active). Moreover, the Potency entry in assay [3], in assay [9] and in assay [10] was “inactive” throughout.

Take `Cc1ccc(-c2nc3ccc(C)cn3c2CC(=O)N(C)C)cc1`: the Potency entry in assay [1], in assay [2], in [3], in assay [4], in assay [5] and in assay [6] was “inactive” throughout. Also, the Potency result in assay [15], in assay [12], in assay [7], in [13], in [8] and in assay [9] was “inactive” each time. Besides, the Potency result in assay [10] and in [11] was “inactive” in each case.

Turning to `CC(C)NCC(O)c1ccccc1Cl` (centres undefined), the Potency result in assay [1], in assay [2], in [3], in assay [4], in assay [5] and in assay [6] was “inactive” in each case. Further, the Potency result in assay [15], in [12], in [7], in [13], in assay [8] and in assay [14] was “inactive” in each case. Further, the Potency entry in assay [9], in [10] and in assay [11] was “inactive” throughout.

With `CN(C)CCc1ccc(O)cc1`, the Potency entry in [1], in [2], in assay [3], in [4], in assay [5] and in assay [6] was “inactive” each time. Besides, the Potency result in assay [15], in assay [12], in [7], in [13], in assay [8] and in assay [9] was “inactive” in each case. Besides, the Potency entry in [10] and in assay [11] was “inactive” throughout.

Consider `O=P1(NCCCl)OCCCN1CCCl` (centres undefined), for which the Potency entry in assay [1], in assay [2], in assay [3], in [4], in [5] and in assay [6] was “inactive” throughout. The Potency entry in [15], in [12], in assay [7], in assay [13], in assay [8] and in assay [14] was “inactive” in each case. In addition, the Potency entry in assay [9], in assay [10], in [11], in assay [16], in assay [17] and in assay [18] was “inactive” throughout. Moreover, the Potency entry in assay [19] and in [20] was “inactive” each time.

Take `N[C@@H](Cc1ccc(Oc2cc(I)c(O)c(I)c2)c(I)c1)C(=O)O`: the Potency result in [1], in assay [2], in assay [3], in assay [4], in assay [5] and in assay [6] was “inactive” each time. Also, the Potency result in assay [15], in assay [12], in [7], in [13], in [8] and in assay [14] was “inactive” each time. Moreover, the Potency entry in [9], in assay [10] and in [11] was “inactive” throughout.

Take `NCC(O)c1ccc(O)cc1` (centres undefined): the Potency entry in assay [1], in [2], in [3], in [4], in assay [5] and in assay [6] was “inactive” each time. Also, the Potency result in [15], in assay [12], in assay [7], in assay [13], in [8] and in [9] was “inactive” each time. In addition, the Potency result in [10] and in [11] was “inactive” each time.

Consider `CC(C)=CC1C(C(=O)OCc2cccc(Oc3ccccc3)c2)C1(C)C` (centres undefined), for which the Potency entry in assay [1], in [2], in assay [3], in [4], in assay [5] and in [6] was “inactive” in each case. Further, the Potency entry in assay [15], in assay [12], in assay [7], in assay [8], in assay [9] and in assay [10] was “inactive” throughout. In assay [11], the Potency result was “inactive”.

In the case of `CC[N+](CC)(CC)CC`, the Potency entry in assay [1], in assay [2], in assay [3], in assay [4], in assay [5] and in [6] was “inactive” each time. In addition, the Potency result in assay [15], in assay [12], in [7], in [13], in assay [8] and in assay [14] was “inactive” throughout. Besides, the Potency entry in assay [9], in assay [10] and in assay [11] was “inactive” throughout.

With `CCN(C(C)=O)c1cccc(-c2ccnc3c(C#N)cnn23)c1`, the Potency entry in assay [1], in assay [2], in [3], in assay [4], in [5] and in assay [6] was “inactive” in each case. The Potency result in assay [15], in [12], in [7], in [13], in assay [8] and in assay [14] was “inactive” each time. Moreover, the Potency entry in assay [9], in assay [10] and in assay [11] was “inactive” each time.

As for `CN1C(=S)CN=C(c2ccccc2)c2cc(Cl)ccc21`, the Potency entry in assay [1], in [2], in [3], in assay [4], in assay [5] and in assay [6] was “inactive” throughout. Further, the Potency entry in assay [15], in assay [12], in [7], in assay [13], in assay [8] and in assay [9] was “inactive” in each case. Besides, the Potency entry in assay [10] and in [11] was “inactive” each time.

On to `COc1ccc2c(c1OC)CN1CCc3cc4c(cc3C1C2)OCO4` (centres undefined), for which the Potency is 17.2 µM (active) in [1], 15.5 µM (active) in [12] and 17.4 µM (active) in [13]. In addition, the Potency entry in [2], in assay [3], in [4], in assay [5], in [6] and in assay [7] was “inactive” in each case. The Potency result in assay [8], in assay [14], in assay [9], in assay [10] and in assay [11] was “inactive” in each case.

Take `CC[N+]1(C)CCCC(OC(=O)C(O)(c2ccccc2)c2ccccc2)C1` (centres undefined): the Potency entry in [1], in [2], in [3], in assay [4], in assay [5] and in [6] was “inactive” in each case. Besides, the Potency result in assay [15], in assay [12], in [7], in [13], in [8] and in assay [14] was “inactive” each time. In addition, the Potency entry in assay [9], in assay [10] and in assay [11] was “inactive” throughout.

Consider `OCCOc1ccccc1`, for which the Potency result in assay [1], in assay [2], in [3], in assay [4], in assay [5] and in assay [6] was “inactive” each time. Besides, the Potency result in [15], in assay [12], in assay [7], in assay [13], in [8] and in [9] was “inactive” throughout. The Potency entry in assay [10] and in assay [11] was “inactive” throughout.

In the case of `FC(F)(F)c1cccc(C2=CCN(CCc3ccc4ccccc4c3)CC2)c1`, the Potency entry in assay [1], in assay [2], in assay [3], in [4], in assay [5] and in assay [6] was “inactive” in each case. Besides, the Potency result in [15], in [12], in [7], in assay [8], in assay [14] and in assay [9] was “inactive” each time. The Potency result in [10] and in assay [11] was “inactive” throughout.
